Measured values taken from PubChem BioAssay AID1159580 (chemical genetic matrix, 2015).
About 2,000 (36%) of roughly 5,500 compounds were called active. About 18% were inconclusive and are not listed. No stated cut-off is given here; in the data, active means normalized growth mostly below about 0.91 (no sharp cut-off); inconclusive means no clear call, values can overlap the other calls; inactive means mostly above about 0.92. The list shows a part of the results.

Experiment: chemical genetic growth profiling, strain panel (AID 1159580);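 further: tested at 20 µM; growth read once vehicle control cultures reached saturation at 30 °C; 1 = growth at the plate median or of vehicle wells; lower values mean less growth of the strain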
Settings: growth OD

Measured: normalized growth

C=CCC1(C(C)CCC)C(=O)N=C(S)NC1=O (configuration not stated)
inactive: S. cerevisiae deletion strains, locus YJR075W, strain HOC1, active compounds read low 1.04 | S. cerevisiae deletion strains, locus YKL009W, strain mrt4, active compounds read low 0.963 | S. cerevisiae deletion strains, locus YKL068W, active compounds read low 0.969 | S. cerevisiae deletion strains, locus YKL085W, strain MDH1 (second series), active compounds read low 0.983 | S. cerevisiae deletion strains, locus YKL085W, strain MDH1, active compounds read low 0.983 | S. cerevisiae deletion strains, locus YKL160W, strain elf1, active compounds read low 0.972 | S. cerevisiae deletion strains, locus YKL190W, strain CNB1, active compounds read low 0.992 | S. cerevisiae deletion strains, locus YKR001C, strain vps1, active compounds read low 0.993 | S. cerevisiae deletion strains, locus YKR026C, strain gcn3, active compounds read low 0.925 | S. cerevisiae deletion strains, locus YKR091W, strain srl3, active compounds read low 0.978 | S. cerevisiae deletion strains, locus YLL001W, strain dnm1, active compounds read low 0.942 | S. cerevisiae deletion strains, locus YLL026W, active compounds read low 0.994 | S. cerevisiae deletion strains, locus YLL041C, strain sdh2, active compounds read low 0.974 | S. cerevisiae deletion strains, locus YLR027C, strain aat2, active compounds read low 0.979 | S. cerevisiae deletion strains, locus YLR039C, strain RIC1, active compounds read low 0.891 | S. cerevisiae deletion strains, locus YLR058C, strain SHM2, active compounds read low 0.988 | S. cerevisiae deletion strains, locus YLR102C, strain apc9, active compounds read low 0.966 | S. cerevisiae deletion strains, locus YLR113W, strain HOG1, active compounds read low 0.977 | S. cerevisiae deletion strains, locus YLR221C, strain rsa3, active compounds read low 1 | S. cerevisiae deletion strains, locus YLR258W, strain gsy2, active compounds read low 0.967 | S. cerevisiae deletion strains, locus YLR262C, strain YPT6 (second series), active compounds read low 0.905 | S. cerevisiae deletion strains, locus YLR262C, strain YPT6, active compounds read low 0.853 | S. cerevisiae deletion strains, locus YLR268W, strain sec22, active compounds read low 0.992 | S. cerevisiae deletion strains, locus YLR320W, strain mms22, active compounds read low 1.01 | S. cerevisiae deletion strains, locus YLR330W, strain CHS5, active compounds read low 0.979 | S. cerevisiae deletion strains, locus YLR342W, strain FKS1 (second series), active compounds read low 0.916 | S. cerevisiae deletion strains, locus YLR342W, strain FKS1, active compounds read low 0.978 | S. cerevisiae deletion strains, locus YLR357W, strain rsc2, active compounds read low 0.978 | S. cerevisiae deletion strains, locus YLR370C, strain arc18, active compounds read low 0.99 | S. cerevisiae deletion strains, locus YLR371W, strain rom2, active compounds read low 0.957 | S. cerevisiae deletion strains, locus YLR384C, strain iki3, active compounds read low 0.944 | S. cerevisiae deletion strains, locus YLR418C, strain cdc73, active compounds read low 1.04 | S. cerevisiae deletion strains, locus YML016C, strain PPZ1, active compounds read low 0.994 | S. cerevisiae deletion strains, locus YML032C, strain rad52, active compounds read low 0.957 | S. cerevisiae deletion strains, locus YML120C, strain ndi1, active compounds read low 0.988 | S. cerevisiae deletion strains, locus YML124C, strain tub3, active compounds read low 0.981 | S. cerevisiae deletion strains, locus YMR058W, strain fet3, active compounds read low 0.977 | S. cerevisiae deletion strains, locus YMR078C, strain ctf18, active compounds read low 0.972 | S. cerevisiae deletion strains, locus YMR125W, strain sto1, active compounds read low 0.923 | S. cerevisiae deletion strains, locus YMR129W, active compounds read low 0.978 | S. cerevisiae deletion strains, locus YMR205C, strain PFK2, active compounds read low 0.965 | S. cerevisiae deletion strains, locus YMR223W, strain ubp8, active compounds read low 0.979 | S. cerevisiae deletion strains, locus YMR231W, strain pep5, active compounds read low 0.963 | S. cerevisiae deletion strains, locus YMR263W, strain SAP30, active compounds read low 1.01 | S. cerevisiae deletion strains, locus YMR307W, strain GAS1, active compounds read low 1.02 | S. cerevisiae deletion strains, locus YNL067W, strain RPL9B, active compounds read low 1.02 | S. cerevisiae deletion strains, locus YNL071W, strain lat1, active compounds read low 1 | S. cerevisiae deletion strains, locus YNL128W, strain TEP1, active compounds read low 1.01 | S. cerevisiae deletion strains, locus YNL153C, strain GIM3, active compounds read low 1.03 | S. cerevisiae deletion strains, locus YNL183C, strain NPR1, active compounds read low 0.929 | S. cerevisiae deletion strains, locus YNL209W, strain ssb2, active compounds read low 0.976 | S. cerevisiae deletion strains, locus YNL233W, strain BNI4, active compounds read low 1.03 | S. cerevisiae deletion strains, locus YNL248C, strain rpa49, active compounds read low 0.914 | S. cerevisiae deletion strains, locus YNL250W, strain rad50, active compounds read low 0.963 | S. cerevisiae deletion strains, locus YNL271C, strain bni1, active compounds read low 0.98 | S. cerevisiae deletion strains, locus YNL298W, strain CLA4, active compounds read low 0.978 | S. cerevisiae deletion strains, locus YNL307C, strain MCK1, active compounds read low 0.961 | S. cerevisiae deletion strains, locus YNL322C, strain KRE1 (second series), active compounds read low 0.969 | S. cerevisiae deletion strains, locus YNL322C, strain KRE1, active compounds read low 0.989 | S. cerevisiae deletion strains, locus YNR049C, strain mso1, active compounds read low 0.97 | S. cerevisiae deletion strains, locus YNR052C, strain pop2, active compounds read low 0.995 | S. cerevisiae deletion strains, locus YOL006C, strain TOP1, active compounds read low 1.06 | S. cerevisiae deletion strains, locus YOL012C, strain htz1 1.08 | S. cerevisiae deletion strains, locus YOL147C, strain pex11, active compounds read low 0.99 | S. cerevisiae deletion strains, locus YOR001W, strain rrp6, active compounds read low 0.952 | S. cerevisiae deletion strains, locus YOR061W, strain CKA2, active compounds read low 0.99 | S. cerevisiae deletion strains, locus YOR069W, strain VPS5, active compounds read low 0.974 | S. cerevisiae deletion strains, locus YOR070C, strain gyp1, active compounds read low 0.991 | S. cerevisiae deletion strains, locus YOR080W, strain dia2, active compounds read low 0.959 | S. cerevisiae deletion strains, locus YOR083W, strain WHI5, active compounds read low 0.976 | S. cerevisiae deletion strains, locus YOR106W, strain vam3, active compounds read low 0.941 | S. cerevisiae deletion strains, locus YOR136W, strain idh2, active compounds read low 0.993 | S. cerevisiae deletion strains, locus YOR144C, strain elg1, active compounds read low 0.991 | S. cerevisiae deletion strains, locus YOR184W, strain ser1, active compounds read low 0.949 | S. cerevisiae deletion strains, locus YOR231W, strain MKK1, active compounds read low 0.984 | S. cerevisiae deletion strains, locus YOR265W, strain rbl2, active compounds read low 0.976 | S. cerevisiae deletion strains, locus YOR270C, strain vph1, active compounds read low 0.912 | S. cerevisiae deletion strains, locus YOR290C, strain snf2, active compounds read low 0.996 | S. cerevisiae deletion strains, locus YOR316C, strain cot1, active compounds read low 0.981 | S. cerevisiae deletion strains, locus YPL051W, strain arl3, active compounds read low 0.979 | S. cerevisiae deletion strains, locus YPL055C, strain LGE1, active compounds read low 1.02 | S. cerevisiae deletion strains, locus YPL078C, strain atp4, active compounds read low 0.937 | S. cerevisiae deletion strains, locus YPL106C, strain sse1, active compounds read low 0.988 | S. cerevisiae deletion strains, locus YPL240C, strain hsp82, active compounds read low 0.97 | S. cerevisiae deletion strains, locus YPL241C, strain CIN2, active compounds read low 0.99 | S. cerevisiae deletion strains, locus YPL256C, strain CLN2, active compounds read low 0.996 | S. cerevisiae deletion strains, locus YPR119W, strain clb2, active compounds read low 0.99 | S. cerevisiae deletion strains, locus YPR141C, strain kar3, active compounds read low 0.977 | S. cerevisiae deletion strains, locus YPR163C, strain tif3, active compounds read low 0.985 | S. cerevisiae deletion strains, locus YPR167C, strain met16, active compounds read low 0.981 | S. cerevisiae deletion strains, strain wtn01, active compounds read low 0.98 | S. cerevisiae strains, strain wild type, active compounds read low 0.986
